# Bioassay records as filed in PubChem BioAssay.
# Pf growth 96h: inhibits malaria parasite growth, 96 h | 320,000 compounds, 6.9% hits | AID 504834 | Potency, µM (highest dose often 28.7 µM), for the others: top-dose activity change, negative = inhibition, usual class: inhibitors | P. falciparum luciferase reporter growth, 96 h
#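 Two-generation exposure (96 h) targets delayed-death phenotype. Reporter parasites carrying integrated firefly luciferase, in red cells at 2% hematocrit and 0.05% parasitemia final, kept at 37 C, 5% CO2; luminescence loss indicates inhibition.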
# Pf growth 48h: P. falciparum growth inhibition at 48 hours (one generation); P. falciparum luciferase growth in erythrocytes, 48 h; Potency, µM (titrated, usually from 28.7 µM), without a hit: top-dose activity change, negative = inhibition, usual class: inhibitors; 310,000 compounds, 5.9% hits; AID 504832
#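 In quantitative HTS format, infected erythrocytes bearing luciferase-reporter parasites were treated for a single generation at 37 C. Luminescence after adding detection reagent served as the growth measure.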
# HCV inh: inhibitors of hepatitis C virus infection | Huh7.5.1 HCVcc-Cre infection, luciferase reporter, 44 h | Potency, µM (titrated, usually from 41.8 µM), for inactives: at the highest dose activity change, negative = inhibition, hits mostly inhibitors | 340,000 compounds, 3.4% hits | AID 651820
#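 Infectious HCV cell culture screen: compound-treated cells (1,000/well, pre-plated 4 h) are infected with HCVcc-Cre at roughly 0.5 moi and grown 44 h. Infection is quantified by luciferase signal after 15 min substrate incubation at room temperature.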
# AMA1-RON2 inh: inhibitors of Plasmodium falciparum AMA1-RON2 interaction; AlphaScreen AMA1-biotinylated RON2 peptide binding; Potency, µM (top dose mostly 58.2 µM), for inactives: at the top dose activity change, negative = inhibition, hits mostly inhibitors; 360,000 compounds, 0.2% hits; AID 720542;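 note: 0% = vehicle wells and -100% = peptide control; nearly all actives have a fitted effect of over 45% in size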
#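 AMA1 (3D7) with his tag at 25 nM final met compounds first, then biotinylated RON2 peptide at 25 nM; detection used donor plus acceptor beads, 10 µg/mL apiece, read by AlphaScreen after 30 min at room temperature.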
# Starred values were filed as active, the others as inactive; ? = inconclusive; · = no result shown; [ ] = dose if it differs, or a comment. The list is not random: actives were taken first. Their share in the collection is about 11%. Calls come from the whole dose curve; as a rule, active = well fitted curve in the direction sought with a large enough effect; inconclusive = small, poorly fitted or top-dose-only effect, or another doubt; inactive = no such curve, though single readings can be large; an effect the other way counts as inactive or inconclusive. Unless noted, % is set by controls: 0 for no effect and ±100 for the full control effect; potency is the fitted concentration of half-maximal effect.
SMILES,Pf growth 96h,Pf growth 48h,HCV inh,AMA1-RON2 inh
Cc1ccc(C(=O)Nc2cc([N+](=O)[O-])ccc2F)s1,11%,20%,15%,10%
CCCCC(=O)Nc1nc2ccc(C(=O)OC)cc2s1,383%,219%,?,-3%
Cn1cc[n+](C)c1P(=S)(c1ccccc1)c1ccccc1,?,?,8%,6%
CCNC(=O)C1(C)CCCN(Cc2cc3ccccc3o2)C1 (stereo unspecified),·,·,·,1%
CCc1nn2c(=O)cc(COC(=O)c3cc(Cl)c(OC)c(OC)c3)nc2s1,?,12µM*,?,-4%
COc1ccc(OC)c(C(=O)NC(CC(N)=O)c2ccc(N3CCC(Cc4ccccc4)CC3)c([N+](=O)[O-])c2)c1 (stereo unspecified),13%,3%,-7%,-25%
Cc1cc2cc(CCNC(=O)c3ccc(S(=O)(=O)N4CCOCC4)cc3)c(=O)[nH]c2cc1C,8.3µM*,?,?,-2%
CCCCOc1ccc(-c2nnc(-c3cc[n+](C)cc3)o2)cc1,-6%,0.41µM*,12%,-11%
CCOC(=O)C(C)Oc1cccc2c(=O)n(CC(=O)Nc3ccc(OC)cc3)ccc12 (stereo unspecified),·,·,·,-1%
CC(C)(C)NC(=O)[C@@H]1CN(Cc2cccnc2)CCN1C[C@@H](O)C[C@@H](Cc1ccccc1)C(=O)N[C@H]1c2ccccc2C[C@H]1O,·,·,-3%,0%
O=C(C1CCCN(S(=O)(=O)c2cccc3nonc23)C1)N1CCN(c2ccccc2Cl)CC1 (stereo unspecified),12µM*,12µM*,?,-25%
COc1ccc(C(=O)Nc2ccccc2C(=O)NC(Cc2c[nH]c3ccccc23)C(=O)O)cc1 (stereo unspecified),-27%,?,9%,3%
CCC1CCc2c(sc(NC(=O)c3ccoc3C)c2C(N)=O)C1 (stereo unspecified),129%,-9%,5µM*,5%
COC(=O)C1=C(c2ccc3ccccc3c2)C[C@@H]2CC[C@H]1N2C(=O)NCC1CC1,?,3.3µM*,?,-3%
COC(=O)C1=C(c2ccc3ccccc3c2)C[C@@H]2CC[C@H]1N2C(=O)N1CCCC1,?,9.3µM*,10µM*,14%
Fc1ccc(-c2[nH]ncc2CN(CC2CCC2)CC2CCCO2)c(F)c1 (stereo unspecified),?,-23%,-13%,-5%
COc1ccc(C(=O)Nc2cc(C(=O)NCCc3ccccc3)ccc2Cl)cc1,·,-2%,8.9µM*,-4%
CCC(NC(=S)NCc1ccc(F)cc1)c1ccc(C)cc1 (stereo unspecified),10µM*,9.3µM*,-16%,16%
Cc1ccc(-n2nc(C)c3c(C)c(CCC(=O)NCCCOC(C)C)c(C)nc32)cc1,-1%,?,?,22%
CCC(C(=O)NC(N)=O)c1ccccc1 (stereo unspecified),4%,3%,·,·
CC(C)CC(NS(=O)(=O)c1ccc2c(c1)oc(=O)n2C)C(=O)N1CC=C(c2ccccc2)CC1 (stereo unspecified),10µM*,·,-9%,12%
O=C(Cc1ccc2c(c1)OCCO2)Nc1ccc(Cl)c(S(=O)(=O)N2CCOCC2)c1,9.3µM*,?,?,-1%
CCOC(=O)Cc1cc(-c2ccc(F)cc2)nc2ccc3ccccc3c12,?,24%,-19%,-2%[11.6 µM]
CC(C)C1C(=O)N(Cc2cn(CC3CCCCC3)nn2)CCS(=O)(=O)N1Cc1ccc(-c2ccccc2)cc1 (stereo unspecified),·,·,·,-1%
COc1cccc(/C=C2\NC(=O)NC2=O)c1O,0.93µM*,76%,11%,-9%
SMILES,Pf growth 96h,Pf growth 48h,HCV inh,AMA1-RON2 inh
COc1cc2c(cc1OC)-c1cc(NC3CCCCC3)nc(=O)n1CC2,?,?,-9%,5%
CCc1ccc(S(=O)(=O)/N=C2\C=C(NS(=O)(=O)c3ccccc3)C(=O)c3ccccc32)cc1,-10%,30%,-27%,-14%
COc1ccc(-n2c(=O)c(CCC(=O)N3CCC(C)CC3)nc3ccccc32)cc1,?,9.3µM*,?,2%
COC1(c2cc(-c3ccccc3)nc(N)n2)CCCCC1,-13%,·,-20%,8%
COc1ccc2c(c1)OC(c1ccccc1)(C(F)(F)F)NC2=O (stereo unspecified),?,2.9µM*,19%,6%
CC1CCC(NC(=O)c2cc(S(=O)(=O)N3CCCCC3)ccc2N2CCOCC2)CC1 (stereo unspecified),?,9.3µM*,-28%,-1%
CC(C)Oc1ccc(S(=O)(=O)N2CCCCC2)cc1NC(=O)CN1C(=O)NC2(CCCC2)C1=O,?,12µM*,?,11%
Clc1ccc(CN2CCN(c3ncccn3)CC2)c(Cl)c1,7%,-3%,-8%,16µM*
COc1ccccc1OCc1nnc(SCC(=O)NCc2ccco2)n1-c1ccccc1,5%,-17%,4%,5%
CCN(CC)c1nc(-c2ccccn2)nc(-c2ccccc2)c1C#N,4.1µM*,?,6.3µM*,45%
O=C1/C(=C/c2ccccc2F)SC(=S)N1CC(=O)N1CCCCC1c1cccnc1 (stereo unspecified),15µM*,-7%,?,-9%
Cc1ccc(C)c2[nH]c(=O)c(CCNC(=O)c3ccc(S(=O)(=O)N4CCCC4)cc3)cc12,?,12µM*,?,-9%
COc1ccc(C(=O)C[n+]2ccc(-c3nnc4n3CCCCC4)cc2)cc1,8%,10%,3%,99%
CC(NC(=O)c1ccco1)C(=O)N1CCN(C(c2ccccc2)c2ccccc2)CC1 (stereo unspecified),31%,13µM*,·,-3%
O=C(Nc1nc2nc(-c3ccccc3)cc(-c3ccccc3)n2n1)c1ccco1,·,2.9µM*,?,46%
COc1cc(OC)cc(C(=O)NNC(=S)Nc2ccc(S(N)(=O)=O)cc2)c1,-9%,30%,-9%,0%
Cc1ccc(C(=O)Nc2ccccc2N2CCN(C(=O)C(C)C)CC2)cc1,·,9.3µM*,-16%,-16%
Nc1ccc(NC(=O)c2ccccc2)c2c1C(=O)c1ccccc1C2=O,?,18%,-11%,-4%
CCCn1c2ccc(/C(C)=N\O)cc2c2cc(/C(C)=N/O)ccc21,3%,?,13µM*,8%
COc1ccc(NC(=O)/C(C#N)=C/c2ccc(Sc3nncn3C)c([N+](=O)[O-])c2)cc1,?,?,13%,0%
CCOC(=O)c1oc2ccc(Br)cc2c1COC(=O)C1=COCCO1,3%,35%,25µM*,10%
COc1ccc(-c2sc3cc4c(cc3c2-c2ccc(OCCN3CCOCC3)cc2)OCO4)cc1,·,·,-49%,6%
CCOCC(=O)Nc1cc(Cl)ccc1C,21%,23%,9%,3%
CCc1ccc(CN(C)C(=O)c2cc(S(=O)(=O)N3CCOCC3)ccc2N2CCCC2)cc1,?,12µM*,-28%,6%
